The source of these data is ChEMBL document CHEMBL4513216, “Probing the Open Global Health Chemical Diversity Library for Multistage-Active Starting Points for Next-Generation Antimalarials” (ACS Infect Dis, 2020).

Screen size: about 69,000 compounds; about 8,600 (12%) showed an effect of 50% or more. Shown is part of a subset that was picked to be rich in strong results.

For the assay, the system named is Plasmodium berghei. Briefly: Screen against P. berghei liver stage (PbLuc), transformed with Luciferase, at 10uM. Particulars: tested at 10 uM. The assay is classed as functional, HepG2.
As for `Cc1cc(NC(=O)CCN2CCCCC2Cn2cncn2)no1` (configuration not stated), the INHIBITION is on record as 16.9%.
Next, `COc1ccc(CNCc2c(C(C)C)nn(C)c2OC)cn1`: 27.8%; `NC(=O)CN1CCOCC(Cc2ccccc2)C1` (configuration not stated): -4.51%; `COCCNC(=O)[C@@H]1C[C@H]2[C@H](CCN2c2cc(OC)ncn2)O1`: 7.53%.
Next, `Cc1cc(CN2CCN(C(C)C)C(CCO)C2)[nH]n1` (configuration not stated): 15.5%; `COc1ccc(CN2CCn3cc(CNC(=O)CC4CC4)nc3C2)cc1`: 40.4%.
Next, `O=C(CN1CCC(c2ccnn2CCO)CC1)NCc1cccs1`: 10.8%; `CCc1ncc(CN2CCN(CCOC)CC2)cn1`: 11.1%; `CN(CCCc1cnn(C)c1)c1nccc(-c2cc(C(=O)O)ccn2)n1`: 21.2%.
Regarding `Cc1ccc(C(=O)N2CCC3(CC2)c2ccccc2[C@@H](N)[C@@H]3O)cc1F`, the INHIBITION is 35.1%.
For the molecule `CCOCc1ccc(NC(=O)N2CCCC2c2nncn2C)cc1` (configuration not stated), the INHIBITION is listed as 43.7%.
In the case of `Cn1nc(C(=O)NC2(c3ccccc3)CCC2)ccc1=O`, the INHIBITION is given as -4.35%.
Take `COc1ccccc1CCN1CCCC(CN(C)Cc2cc(C)n[nH]2)C1` (configuration not stated): the INHIBITION was found to be 36.8%.
The value for `CNS(=O)(=O)c1ccsc1C(=O)OC` was 37.6%; that for `O=C(C1=CC2(CCN(CCO)CC2)c2ccccc21)N1CCCC1` was 13.6%.
Next, `Cc1c(CCC(=O)Nc2ccc(Cl)cn2)cnn1C`: -23.4%.
The value for `CCc1cnc(N2C[C@@H]3C[C@H](C(=O)N4CCOCC4)[C@H](C2)O3)nc1` was 28.5%; that for `CCN(CC)C(=O)Cn1c(-c2ccc(Cl)cc2)nc(C)c(CCO)c1=O` was -21.8%.
As for `COc1cccc(NC(=O)NC2(c3noc(CN(C)C)n3)CCCC2)c1`, the INHIBITION is 16.2%.
The value for `Cc1cc2n(n1)CC(CNC1CCN(Cc3ccncc3)CC1)CN2` (configuration not stated) was 16.1%; that for `Cc1ccsc1CNCCCOc1ccccn1` was -19.1%; that for `CC(C)c1noc(C2CC(=O)N(CCN(C)C)C2)n1` (configuration not stated) was 16.5%.
The value for `COCC1CN(C(=O)COc2ccccc2)Cc2cn(C)nc21` (configuration not stated) was 11.5%.
Next, `CCCOCCn1ncc(N2CCCC2)cc1=O`: -49.2%; `Cc1noc(CN(C)CC2CCCN(CCc3ccc(Cl)cc3)C2)n1` (configuration not stated): 58.5%; `CC(NC(=O)C1CCN(C(C)C)CC1)c1nncn1C1CCCC1` (configuration not stated): 17.8%.
On to `Cc1nc(N2CCCCC2)ncc1-c1cc(=O)[nH]c(N2CCCC2)n1`, for which the INHIBITION was 68.1%.
The value for `O=C(c1cc(=O)n(-c2ccccc2)[nH]1)N1CCOCC(O)C1` (configuration not stated) was 0.546%; that for `Cc1csc(CN(C)C(=O)Nc2cnn(CC3CCCO3)c2)n1` (configuration not stated) was 0.825%.
On to `Cc1nc(C(=O)N2CCCC2c2cnn(C)c2)ccc1C#N` (configuration not stated), for which the INHIBITION was 13.3%.
For `CCNc1ncc(CN2C[C@@H]3CC[C@H]2CN(C(=O)C2CCC2)C3)cn1`, the INHIBITION is 60.4%.
For `c1cc(CN2CCc3ncc(CN4CCCCC4)n3CC2)cs1`, the INHIBITION was determined as 20.9%.
The value for `COCC(=O)NCC[C@H]1CC(C)(C)Oc2ccccc21` was 57.5%.
Next, `NCC1CCC(C(NC(=O)c2ccccc2)c2ccccn2)CC1` (configuration not stated): 48.8%.
Next, `O=C(NCC1CCS(=O)(=O)C1)c1cccc(CN2CCCC2)c1` (configuration not stated): 24.7%; `Cc1nccc(N2C[C@@H](CN3CCCC3)[C@@H](CO)C2)n1`: 13%; `Cc1cccc(CN2CCOCC3(CCN(C4CCOCC4)C3)C2)n1` (configuration not stated): -34.9%.
Turning to `CN1C(=O)CC(c2ccncc2)C12CCN(c1ncccn1)CC2` (configuration not stated), the INHIBITION is reported as 29.4%.
The value for `Cc1cc(NCCc2nnc(N)s2)nc(-c2ccccc2)n1` was -13.3%; that for `CCC(C)N1CCC2(CC1)CN(c1cncnc1)C(=O)CO2` (configuration not stated) was 3.25%; that for `O=C1CC(c2ccncc2)C2(CCN(C(=O)c3cccc(F)c3)CC2)N1` (configuration not stated) was 11.3%.
The value for `CC(C)Cc1cc(CN2C[C@@H]3CC[C@H]2CN(Cc2cscn2)C3)n[nH]1` was 39.9%; that for `Cc1ccc(N2CCc3ncnc(C)c3CC2)nn1` was 35.8%; that for `Cc1ccc2c(n1)N(CCN(C)C)CCN(C(=O)c1ccco1)C2` was 54.4%.
Next, `CC(C)(C#N)C(=O)Nc1nccn1Cc1ccc(Br)cc1`: 60.1%; `CC(Nc1nc2c(cnn2C)c(=O)[nH]1)c1ccc(F)cc1` (configuration not stated): 23.1%; `c1ccc(CN2C[C@@H]3OCCN(c4ncccn4)[C@@H]3C2)nc1`: 38.1%.
For `CCOC(=O)CCNC(=O)c1cc(Cl)cc2cccnc12`, the INHIBITION is reported as 30.5%.
The value for `Cc1ccc(C(=O)N2CCN(Cc3cccs3)CC2)c(=O)[nH]1` was 3.865%.
The value for `N#Cc1ccc(N2CCCC(CO)(CCOc3ccccc3)C2)nc1` (configuration not stated) was 59.1%; that for `Cc1ccc2[nH]c(CN(C)Cc3n[nH]c4c3CCC4)nc2c1` was -30.5%; that for `CC(=O)N1CCCC1c1ccc(C(=O)N2CCOCC2)s1` (configuration not stated) was 21.7%.
The value for `Cc1cccc(CN2C[C@@H]3OCCN(c4ccnc(N(C)C)n4)[C@@H]3C2)c1` was 77.5%; that for `CCCS(=O)(=O)N1C[C@@H]2CN(Cc3ccoc3)CCO[C@@H]2C1` was -58.9%; that for `CCCNC(=O)C1CCN(CC(O)c2ccccc2)CC1` (configuration not stated) was 30%.
Turning to `CSCc1cccc(S(=O)(=O)N2CCCC2)c1`, the INHIBITION is on record as 33.3%.
The value for `COCC1CN(Cc2ccc(F)cc2)Cc2nn(C)cc21` (configuration not stated) was 8.93%; that for `COc1ccc(CN2C[C@@H]3CN(Cc4cccnc4)CCO[C@@H]3C2)cc1` was 64.5%.
For `Cn1cncc1-c1nnc([C@H]2CCN(Cc3ncc[nH]3)C2)o1`, the INHIBITION is 69.6%.
On to `CCN(Cc1ccoc1)C(=O)Nc1ccccc1CN(C)C(C)=O`, for which the INHIBITION was 6.99%.
The value for `Cc1cc(C(=O)N2CCN(c3nc4ccccc4s3)CC2)no1` was 36.8%; that for `c1cc(CNCC2CNc3ccnn3C2)cc(OC2CCCC2)n1` (configuration not stated) was 60.7%; that for `O=C1CC(c2ccccc2)C2(CCN(C(=O)c3ccncc3F)CC2)N1` (configuration not stated) was 32.2%.
Next, `COCC(=O)N1CCC2(CC1)CC(CC(=O)NC1CC1)c1ccccc12` (configuration not stated): 25.6%; `O=C(Cc1ccccc1Cl)Nc1cc(N2CCCC2)ncn1`: -12.1%.
Next, `O=C(c1ccccc1)N1C[C@@H]2CCCO[C@@H]2[C@H](N2CCOCC2)C1`: 49.7%; `COc1cc(C(=O)N(C)Cc2nccn2CC(F)(F)F)ccc1C`: 10.7%.
